The values that follow come from PubChem BioAssay AID504853 (Southern Research Specialized Biocontainment Screening …, 2011).

For orientation: viability means a read-out of living cells in per cent, often relative to untreated cells.

Entries with a potency or affinity are not part of this list. Values without a mark were called inactive. The rule behind the calls is not given here.

The test is described as follows: HepG2 cell cytotoxicity, dose response, cytotoxicity control, set 3 (AID 504853). The note with it: series mostly up to 50 µM; viability: at the top concentration.
Regarding `Cc1[nH]c(=S)[nH]c(=O)c1C`, the “viability” value is 106%.
Consider `CC1CCN(C(=O)CSc2nc3ccccc3c(=O)[nH]2)CC1`, for which the “viability” value was 99.3%.
To `CC[N+](C)(CC)CCCCOc1ccc2c(c1)C(=O)c1cc(OCCCC[N+](C)(CC)CC)ccc1-2` belongs 83.8%; to `CC(C)NC(=O)CSc1nc2ccccc2c(=O)[nH]1`, 93.4%.
